The source of these data is PubChem BioAssay (Tox21).

Several values for one entry are separate records, joined by “and”; a condition that tells them apart may be missing. Equal values may be shown once. Inconclusive results are not listed. Activity calls are given as the source filed them. Unless noted, the call rests on the fitted dose curve; in most records, active means well fitted curve in the direction sought with a large enough effect in the repeat runs; inconclusive means weak or mixed curves; inactive means no such curve, though single readings can be large; an effect the other way counts as inactive or inconclusive.

Experiment [1] in a line: qHTS assay for small molecules that induce genotoxicity in human embryonic kidney cells expressing luciferase-tagged ATAD5 (AID 651632). Further: nearly all actives have a fitted effect of over 15% in size. Further: potency means the concentration at half of the fitted maximal effect. In a few lines: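 Reporter cells (HEK293T) express luciferase-tagged ATAD5, a protein that accumulates after DNA damage. Treat 16 hr at 37C/5% CO2, add Amplite, wait 30 min at RT, and read luminescence.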
Background: Quantitative high-throughput screening tests each substance at several concentrations.

A short description of experiment [2]: qHTS assay for small molecule agonists of the p53 signaling pathway - cell viability (AID 651633; calls by dose curve; further: nearly all actives have a fitted effect of over 30% in size; further: potency means the concentration at half of the fitted maximal effect). The method in brief: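 p53RE-bla cells were treated with compound for 16 hours at 37 C. Cytotoxicity was then measured as CellTiter-Glo luminescence after 30 min at room temperature.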
Experiment [3] can be described thus: qHTS assay for small molecules that induce genotoxicity in human embryonic kidney cells expressing luciferase-tagged ATAD5 - cell viability (AID 651634; calls by dose curve; further: nearly all actives have a fitted effect of over 25% in size; further: potency means the concentration at half of the fitted maximal effect). The method in brief:
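Seeding of 2,000 HEK293T ATAD5-luciferase cells per well preceded pin-tool compound transfer. Plates sat 15.5 hr at 37C under 5% CO2, then fluorescence was read after 30 min with CellTiter-Fluor.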

Experiment [4] is described as follows: qHTS assay for small molecule disruptors of the mitochondrial membrane potential (AID 720635). Further: potency means the concentration at half of the fitted maximal effect. In a few lines:
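HepG2 cells exposed to compound 1 hr at 37C, then Mito-MPS dye 30 min. Ratio read of aggregate (540/590 nm) versus monomer (490/535 nm) fluorescence.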

Experiment [5] can be described thus: qHTS assay to test for compound auto fluorescence at 590 nm (red) in HepG2 cells (AID 720674). In a few lines: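 Seeding: 2,000 HepG2 cells/well, MEM/10% FBS, overnight 37 C. Dosing: compound vs DMSO. Incubation: 1 hr, 37 C, 5% CO2. Read: fluorescence 540 ex/590 em, Rose Bengal sodium as red reference.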
The nature of experiment [6]: qHTS assay to test for compound auto fluorescence at 535 nm (green) in HepG2 cells (AID 720675).
Experiment [7] is described as follows: qHTS assay to test for compound auto fluorescence at 460 nm (blue) in HEK293 cells (AID 720678). In a few lines: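 Blue-channel (Ex/Em 405/460 nm) intensity measured in HEK293 cultures after overnight compound exposure at 37C; signal expressed relative to triamterene. Cells plated 2,000 per well in 10% dialyzed FBS medium and allowed 4-5 hr to attach.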
Experiment [8] can be described thus: qHTS assay to test for compound auto fluorescence at 590 nm (red) in HEK293 cells (AID 720679). In a few lines: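 Red-channel autofluorescence (Ex/Em 540/590 nm; Rose Bengal sodium reference) was measured after overnight 37C, 5% CO2 exposure of attached HEK293 cells, 2,000 per well in medium with 10% dialyzed FBS.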
Experiment [9] is described as follows: qHTS assay for small molecule disruptors of the mitochondrial membrane potential - cell viability (AID 720634; calls by dose curve; further: nearly all actives have a fitted effect of over 20% in size; further: potency means the concentration at half of the fitted maximal effect). In a few lines:
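Measuring cytotoxicity alongside mitochondrial potential, the screen quantified ATP by luminescence in HepG2 cells after 1 hr compound incubation and a 30 min room-temperature CellTiter-Glo step.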
On the % scale 0 is the no-effect control and ±100 the full control effect.

In the case of `CC(C)(C)CC(C)(C)c1ccc(O)c(Cc2ccc(Cl)cc2Cl)c1`, the Potency result in [1], in experiment [5], in experiment [6], in experiment [7] and in [8] was “inactive” each time. Besides, the Potency was 13.3 µM (active) in experiment [2], 23.7 µM (active) in experiment [3] and 1.68 µM (active) in experiment [4].

For the molecule `CCCCCCCCNC(C)C(O)c1ccc(SC(C)C)cc1` (stereo not drawn), the Potency result in experiment [1], in experiment [5], in experiment [6], in experiment [7] and in experiment [8] was “inactive” each time. For the same molecule, the Potency in [2] and in experiment [3] was 10.6 µM (active) each time.

For the molecule `CCC(N)(CO)CO`, the Potency entry in experiment [1], in [2], in experiment [3], in [9], in experiment [4] and in experiment [5] was “inactive” in each case. For the same molecule, the Potency entry in experiment [6], in experiment [7] and in experiment [8] was “inactive” throughout.

On to `CCOC(=O)O[C@]1(C(=O)OCCl)CC[C@H]2[C@@H]3CCC4=CC(=O)C=C[C@]4(C)[C@H]3[C@@H](O)C[C@@]21C`, for which the Potency entry in [1], in experiment [2], in [3], in experiment [9], in experiment [4] and in [5] was “inactive” in each case. Besides, the Potency entry in experiment [6], in experiment [7] and in [8] was “inactive” each time.

`CC(C)n1nc(-c2cc3cc(O)ccc3[nH]2)c2c(N)ncnc21`: the results for the Potency in [1], in [2] and in [3] were 9.44 µM (active), 26.6 µM (active) and 0.75 µM (active), respectively. In addition, the Potency result in experiment [9], in experiment [5], in [6], in experiment [7] and in experiment [8] was “inactive” in each case.

`CCC1OCC(COc2ccc(Oc3ccccc3)cc2)O1` (stereo not drawn): the Potency result in experiment [1], in experiment [2], in experiment [3], in [9], in experiment [5] and in experiment [6] was “inactive” in each case. Besides, the Potency result in experiment [7] and in [8] was “inactive” each time.

Take `Oc1ccc2c(c1)-c1ccccc1C2`: the Potency entry in experiment [1], in experiment [2], in [3], in experiment [5], in experiment [6] and in experiment [7] was “inactive” throughout. Moreover, the Potency entry in [8] is “inactive”. Moreover, the Potency in experiment [4] was 9.69 µM (active).

On to `CC(C)C(C)(C)C(C)(C)C(C)(C)S`, for which the Potency result in [1], in [2], in experiment [3], in experiment [5], in [6] and in [7] was “inactive” throughout. Moreover, the Potency entry in experiment [8] is “inactive”.

On to `Cc1ccc(O)c2ncccc12`, for which the Potency result in experiment [1], in [2], in [3], in experiment [9], in [5] and in experiment [6] was “inactive” throughout. Besides, the Potency result in [7] and in experiment [8] was “inactive” throughout.

As to `C[C@H](CCC(=O)O)[C@H]1CC[C@H]2[C@@H]3CC[C@@H]4C[C@H](O)CC[C@]4(C)[C@H]3CC[C@]12C`, the Potency result in experiment [1], in [3], in experiment [5], in experiment [6], in experiment [7] and in [8] was “inactive” throughout. In addition, the Potency was 27.2 µM (active) and 27.3 µM (active) in experiment [2]; 60.9 µM (active) in experiment [4].

For `CCCCCCCCCCn1cc[n+](CCCCCCCCCC)c1C`, the Potency result in experiment [1], in experiment [5], in experiment [6], in experiment [7] and in experiment [8] was “inactive” throughout. Also, the Potency was 68.7 µM (active) in [2], 54.5 µM (active) in experiment [9] and 2.17 µM (active) in [4].

Turning to `NNc1nc(-c2ccc(N)cc2)cs1`, the Potency entry in experiment [1], in experiment [2], in experiment [9], in experiment [5], in [6] and in [7] was “inactive” throughout. Besides, the Potency entry in experiment [8] is “inactive”. Further, in experiment [4], the Potency was 0.0545 µM (active).

`CCCCN(CCCC)C(=O)N(CCCC)CCCC`: the Potency entry in experiment [1], in [2], in experiment [3], in [5], in [6] and in experiment [7] was “inactive” each time. The Potency entry in experiment [8] was “inactive”.

For the molecule `CCN(C(=O)N(CC)c1ccccc1)c1ccccc1`, the Potency entry in [1], in experiment [2], in [3], in experiment [5], in experiment [6] and in experiment [7] was “inactive” in each case. Moreover, the Potency entry in experiment [8] was “inactive”.

For the molecule `Cc1onc(-c2ccccc2Cl)c1C(=O)N[C@@H]1C(=O)N2[C@@H]1SC(C)(C)[C@@H]2C(=O)O`, the Potency entry in [1], in experiment [2], in [3] and in [9] was “inactive” throughout. Further, the fluorescence, relative to Rose Bengal in experiment [5] was -0.424% [at 18.6 µM] (inactive). In experiment [6], the fluorescence, % of fluorescein control was -0.13% [at 18.6 µM] (inactive). Also, the fluorescence, % of triamterene in [7] is -0.0411% [at 18.6 µM] (inactive). Besides, the fluorescence, % of fluorescent control in [8] was 0.844% [at 18.6 µM] (inactive).

Take `Cc1cc(CCN2CCN(c3nsc4ccccc34)CC2)cc2c1NC(=O)CC2(C)C`: the Potency result in experiment [1], in [5], in [6], in experiment [7] and in experiment [8] was “inactive” each time. Also, the results for the Potency in experiment [2], in experiment [3] and in experiment [9] were 43.3 µM (active), 61.1 µM (active) and 54.5 µM (active), respectively.

On to `COc1cc(-c2nc(NC(=O)c3cc4cc(C)cc(C)c4n3CC(=O)O)sc2CCC2CCCCC2)c(OC)cc1Cl`, for which the Potency result in [1], in experiment [9], in [5], in experiment [6], in [7] and in experiment [8] was “inactive” each time. The Potency was 3.97 µM (active) in experiment [2] and 39.7 µM (active) in experiment [3].

Regarding `C=CC(=O)OCCn1c(=O)n(CCOC(=O)C=C)c(=O)n(CCOC(=O)C=C)c1=O`, the figures for the Potency in experiment [1], in [2] and in experiment [3] were 5.45 µM (active), 27.3 µM (active) and 27.3 µM (active), respectively. The Potency entry in [9], in experiment [5], in [6], in [7] and in experiment [8] was “inactive” each time.

For the molecule `CCCCC(CC)COC(=O)c1ccccc1C(=O)O` (stereo not drawn), the Potency entry in experiment [1], in [2], in experiment [3], in [9], in experiment [5] and in experiment [6] was “inactive” throughout. Moreover, the Potency entry in experiment [7] and in experiment [8] was “inactive” in each case.

As to `C[C@@H](NCCCc1cccc(C(F)(F)F)c1)c1cccc2ccccc12`, the Potency result in experiment [1], in experiment [5], in experiment [6], in experiment [7] and in experiment [8] was “inactive” throughout. In addition, the Potency in experiment [2] was 18.8 µM (active); in experiment [3], 26.6 µM (active); in experiment [9] it was 26.6 µM (active).

For the molecule `CN(C)C(=O)C1(N2CCCCC2)CCN(CC[C@@]2(c3ccc(Cl)c(Cl)c3)CN(C(=O)c3ccccc3)CCO2)CC1`, the Potency entry in experiment [1], in [5], in [6], in experiment [7] and in experiment [8] was “inactive” throughout. For the same molecule, the Potency in experiment [2] and in [3] was 64.1 µM (active) throughout.

For the molecule `CCc1oc2ccccc2c1C(=O)c1cc(Br)c(O)c(Br)c1`, the Potency entry in [1], in experiment [3], in experiment [5], in experiment [6], in experiment [7] and in experiment [8] was “inactive” throughout. The Potency in experiment [2] is 26.6 µM (active); in experiment [4], 5.96 µM (active).
